# Compound activity (PubChem BioAssay)
# DAX1 inh-1 – inhibitors of human orphan nuclear receptor DAX1 (NR0B1). inhibition, % at 6.75 µM. 340,000 compounds, 0.99% hits. AID 504766. HEK293 Gal4-DAX1 luciferase reporter, luminescence. P51843;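 active means inhibition above the mean over all tested compounds plus 3 SD, cut at about 4.2% in these data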;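 further: 0% = DAX1-transfected cells with DMSO and 100% = empty-vector control cells with DMSO; inhibition shows as a rise in luminescence from relieved DAX1 repression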
# hgDAF-12 ag – activates the H. glycines DAF-12 receptor ligand-binding domain; AID 687014; 370,000 compounds, 1.8% hits; activation, % at 6.8 µM; HEK293 GAL4-hgDAF12 UAS-luciferase reporter, agonist luminescence; normalized to butyrate control;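 active means activation above a cutoff set at the mean of all screened compounds plus 3 SD, cut at about 10% in these data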;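 further: 0% = DMSO wells and 100% = sodium butyrate wells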
# DAX1 inh-2 – DAX1 (NR0B1) inhibition, primary screen; HEK293T StAR-luciferase reporter, SF-1/DAX-1 repression relief; inhibition, % at 6.8 µM; 370,000 compounds, 1.1% hits;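 active means inhibition above the mean over all tested compounds plus 3 SD, cut at about 3.6% in these data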;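 further: 0% = DAX-1 cells with DMSO and 100% = cells lacking DAX-1 with DMSO; higher inhibition means more luminescence from relief of DAX-1 repression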
# ssDAF12 agonist – activators of S. stercoralis DAF-12 nuclear receptor; HEK293 ssDAF-12/GRIP1 lit1-tk-luc reporter, luminescence; % of 3 µM dafachronic acid response; activation, % at 6.8 µM; 370,000 compounds, 1% hits; AID 652126;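 active means activation above the mean over all tested compounds plus 3 SD, cut at about 0.9% in these data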;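 further: 0% = DMSO-only wells and 100% = 3 µM delta7-dafachronic acid wells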
# hcDAF12 agonist – H. contortus DAF-12 activation, primary screen; HEK293 hcDAF-12 lit1-tk-luc reporter, luminescence; 0% DMSO, 100% Δ7-dafachronic acid; activation, % at 6.8 µM; 370,000 compounds, 1.4% hits; AID 652067;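 active means activation above the mean of all tested compounds plus 3 SD, cut at about 5.5% in these data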;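 further: 100% = response to 3 µM Δ7-dafachronic acid high control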
# AHR activator – activates the human aryl hydrocarbon receptor; 320,000 compounds, 2.5% hits; AHR-responsive luciferase reporter cells, luminescence; activation, % at 5 µM; AID 2796; in the data active means activation above about 47%;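 further: 0% = vehicle wells and 100% = reference agonist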
# Target sequence (P35869 whole entry, looked up): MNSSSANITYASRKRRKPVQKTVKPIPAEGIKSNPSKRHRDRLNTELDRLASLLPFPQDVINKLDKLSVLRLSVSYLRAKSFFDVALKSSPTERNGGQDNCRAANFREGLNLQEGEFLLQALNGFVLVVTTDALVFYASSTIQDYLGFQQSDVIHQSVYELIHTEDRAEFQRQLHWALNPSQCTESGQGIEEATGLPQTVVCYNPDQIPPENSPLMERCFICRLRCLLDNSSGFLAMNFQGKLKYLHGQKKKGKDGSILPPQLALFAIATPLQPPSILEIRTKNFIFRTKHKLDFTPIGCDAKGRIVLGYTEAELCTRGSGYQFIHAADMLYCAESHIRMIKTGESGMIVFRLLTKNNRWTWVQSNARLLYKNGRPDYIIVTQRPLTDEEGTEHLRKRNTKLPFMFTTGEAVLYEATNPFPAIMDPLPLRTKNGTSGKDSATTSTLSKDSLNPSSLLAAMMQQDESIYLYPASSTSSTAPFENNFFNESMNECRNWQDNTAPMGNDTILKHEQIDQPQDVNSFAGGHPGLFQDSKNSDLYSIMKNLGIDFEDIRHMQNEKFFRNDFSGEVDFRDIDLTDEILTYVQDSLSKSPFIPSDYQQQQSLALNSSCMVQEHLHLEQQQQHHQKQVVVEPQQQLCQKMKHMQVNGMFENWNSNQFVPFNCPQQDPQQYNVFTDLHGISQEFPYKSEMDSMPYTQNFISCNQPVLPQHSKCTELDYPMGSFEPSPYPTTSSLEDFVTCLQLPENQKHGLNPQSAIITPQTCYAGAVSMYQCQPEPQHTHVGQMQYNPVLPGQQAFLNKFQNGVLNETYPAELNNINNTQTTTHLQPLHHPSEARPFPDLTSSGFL
# Starred values were filed as active, the others as inactive; x = no result shown. The list is not random: actives were taken first. Their share in the collection is about 5.7%.
SMILES,DAX1 inh-1,hgDAF-12 ag,DAX1 inh-2,ssDAF12 agonist,hcDAF12 agonist,AHR activator
Cc1cc(N2CCCCC2C)nc(-c2ccccc2O)n1 (stereo not drawn),4.4*,2.4,-0.4,-1.3,-0.3,13.8
CCCc1nc2c3ccccc3ccn2c1Cc1cccc(F)c1,x,9.8,1.9,1.1*,4.7,x
C/C(=N\NC(=O)c1cccc(N/N=C(\C)c2ccncc2)c1)c1ccncc1,-0.4,2.9,0.1,-0.7,1.2,66.7*
CN(C)c1ccc(-c2nnc(SCC3CCCO3)n2C)cc1 (stereo not drawn),4.8*,8.0,2.1,0.1,2.5,6.4
CN1CCN(C2CCN(c3cccc(Cl)c3)CC2)CC1CCO (stereo not drawn),0.0,-0.2,0.0,-1.7,-1.9,x
O=C(NN=C1CCCC1)c1ccn[nH]1,1.5,11.6*,1.7,0.6,0.8,27.2
Cc1ccc(-c2nc(Nc3ccc(O)cc3)c3ccccc3n2)cc1,-1.2,5.6,-0.6,-0.2,1.8,54.0*
O=C(NCc1cccnc1)c1ccc(COc2cccc3ccccc23)o1,-0.8,-4.7,-0.2,-0.5,0.8,77.5*
COC(=O)[C@]12C=CCN1[C@@H](c1ccc(OC)c(OC)c1)c1c(c3ccccc3n1S(=O)(=O)c1ccc(C)cc1)C2,x,0.6,-1.4,-1.3,5.8*,x
Cc1ccc(C(=O)C[n+]2cccc3ccccc32)cc1,1.6,4.2,0.1,1.7*,6.0*,22.4
CCCCNC(=O)c1ccccc1NC(=O)c1ccc2c(c1)OCO2,-1.4,-2.5,-0.9,-1.2,-3.0,58.1*
Cc1cccc(CNC(=O)Nc2nnc([C@H]3C[C@H](O)[C@@H](CO)O3)s2)c1,x,-0.6,-0.8,-0.9,-1.0,x
Cc1cccc(/C=N/NC(=O)c2ccc(Br)cc2)c1,2.2,11.9*,1.8,-0.2,4.1,9.0
Cc1csc(C(C)N(C)C(=O)c2ccc(OC3CCN(Cc4ccccn4)CC3)cc2)n1 (stereo not drawn),-1.0,-5.4,-5.1,-2.1,-3.7,4.5
CC(=O)c1c(C)[nH]c(C(=O)Nc2ccc(Cl)c(S(=O)(=O)N3CCOCC3)c2)c1C,-1.1,-7.3,-1.8,-2.3,-3.4,48.7*
O=C(CC1CCCC1)N[C@H](C(=O)N1CCC[C@H]1C(=O)NC1CCCC1)c1ccccc1,x,-1.3,-0.1,-1.5,-2.0,x
O=C(OCC(=O)N1CCCCC1)c1c[nH]c2ccccc12,0.4,2.5,1.2,-0.7,0.7,13.2
CCCC(=O)Nc1ccc(Cl)c(NC(=S)NC(=O)c2ccco2)c1,-0.7,-0.8,-1.4,-1.3,-2.8,52.9*
O=C(NCC1CCCO1)Nc1cccc(Cl)c1 (stereo not drawn),0.2,1.4,0.8,-0.8,-0.3,1.8
COc1ccc(CNc2ccc(S(=O)(=O)N3CCN(C)CC3)cn2)cc1OC,0.6,1.1,0.0,-0.7,-0.3,0.1
Clc1ccc(-c2nc3c4ccccc4ccn3c2Cc2ccccc2)cc1,1.6,5.2,1.9,0.1,3.0,x
Cc1ccc(NC(=O)c2ccc(OC(=O)COc3ccc(Cl)cc3C)cc2)cc1,0.7,12.7*,3.9*,0.4,6.1*,6.8
Cc1ccc(C(=O)Nc2ccccc2Oc2ccccc2)cc1[N+](=O)[O-],-0.6,-1.5,-0.7,-0.4,0.1,73.5*
O=C(COC(=O)C1CCN(S(=O)(=O)c2cc([N+](=O)[O-])ccc2Cl)CC1)Nc1ncc(Cl)cc1Cl,-0.2,-1.7,0.0,-0.1,2.3,13.9
O=C(Cn1nc(C(F)(F)F)c2c1CCCC2)Nc1ccc2c(c1)OCO2,2.4,-0.4,-1.1,-1.6,-0.2,49.9*
SMILES,DAX1 inh-1,hgDAF-12 ag,DAX1 inh-2,ssDAF12 agonist,hcDAF12 agonist,AHR activator
O=C(NCC(F)(F)F)c1ccc(S(=O)(=O)N2CCN(C(=O)C3CCCO3)CC2)cc1 (stereo not drawn),0.5,1.2,-0.3,-0.6,1.1,-1.8
O=C(NC1CC1)C1=C[C@H](c2c[nH]c3ccccc23)C[C@H](OCCCCO)O1,1.1,-0.3,0.4,-0.3,1.1,72.0*
C=CCN=C1S/C(=C\c2ccc(N(C)C)cc2)C(=O)N1CC=C,4.7*,3.4,0.8,-0.9,-1.5,-1.3
O=C(NC1CCN(Cc2ccccc2)CC1)C1CCCN(c2nnc(-n3cccc3)s2)C1 (stereo not drawn),-0.3,11.1*,1.6,0.5,2.6,-0.1
O=[N+]([O-])c1ccccc1/C=C/C=N/N1CCCCC1,7.3*,10.9*,3.3,0.1,5.4,21.1
Cc1cc(C)c(S(=O)(=O)N(C)CC(=O)NCc2ccncc2)c(C)c1,-0.6,-1.3,-0.1,-0.8,-1.8,1.2
O=C(/C=C/c1ccc2c(c1)OCCCO2)c1ccccc1O,2.8,11.4*,1.7,-0.1,2.5,5.4
O=C(Nc1nc2ccc(F)cc2s1)C1CCCO1 (stereo not drawn),1.2,11.3*,4.0*,0.1,4.6,10.1
COc1cccc(N2CCN(CC(=O)Nc3ccccc3C(=O)NCCc3ccccc3)CC2)c1,-0.3,2.6,0.1,-0.8,1.2,39.1
c1nc(NCC2CCCO2)c2cc(-c3ccc4c(c3)OCO4)ccc2n1 (stereo not drawn),x,1.6,x,-1.4,1.1,x
CCC(C)[C@H]1CNCCN1CCc1cccc(F)c1 (stereo partly drawn),0.0,1.2,0.5,-1.1,-0.3,-1.6
c1ccc(N2CCN(c3ccccc3)C2c2cccs2)cc1,7.7*,7.2,0.4,-1.7,0.7,-3.2
CC1CCc2sc(C(=O)N/N=C/c3ccc(O)cc3)cc2C1 (stereo not drawn),1.6,6.1,0.9,-1.6,1.0,14.4
Cc1ccc(OCCCCCCN2CCNCC2)c(Br)c1,4.7*,4.0,-0.2,-0.9,5.9*,0.3
O=C(CC1NCCc2ccccc21)Nc1ccccc1 (stereo not drawn),1.8,2.8,1.5,0.9*,5.3,11.0
Cc1cccc(CN2CCN(C(C)C(=O)NC(C)c3ccccc3)CC2)c1 (stereo not drawn),0.4,-2.2,-0.3,-0.6,0.8,2.2
COc1ccccc1N1CCN(C(=O)CCC(=O)O)CC1,5.5*,0.8,0.9,-0.8,-2.3,-2.9
Cc1ccc(C(=O)CC(SCC(=O)O)c2ccc([N+](=O)[O-])cc2)cc1 (stereo not drawn),-1.9,0.8,0.6,-1.0,0.7,3.6
COc1ccccc1CCn1cnc2c3cc(C)ccc3n(C)c2c1=O,-0.1,-2.2,-0.1,-0.9,-1.1,67.8*
O=c1[nH]nc(Cc2ccc3ccccc3n2)c2ccccc12,0.9,3.7,1.5,1.0*,6.5*,20.1
COC(=O)/C=C1\N/C(=N\c2nc(C)cc(C)n2)N(c2ccc(C)c(C)c2)C1=O,2.8,5.5,-0.6,-0.3,2.7,1.3
CCOC(=O)NC(=O)c1cn(Nc2ncc(C(F)(F)F)cc2Cl)c(=O)[nH]c1=O,-1.0,0.2,-0.4,0.6,0.4,2.4
Cc1ccc(NC(=O)c2ccc3c(c2)OCCO3)cc1,-1.6,9.1,1.8,-0.5,4.8,-7.2
